Results filed as inconclusive are left out. Activity calls are given as the source filed them. Unless noted, calls come from the whole dose curve; as a rule, active = well fitted curve in the direction sought with a large enough effect; inconclusive = small, poorly fitted or top-dose-only effect, or another doubt; inactive = no such curve, though single readings can be large; an effect the other way counts as inactive or inconclusive.
Key:
[1] = Viability counterscreen for antagonist of constitutive androstane receptor (CAR) against the NCATS DSHEA and TCM libraries (AID 1794837);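 note: compound exposure lasted 24 h before viability reading; 0% is about no effect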
Summary of the method: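 HepG2-CYP2B6-hCAR cells (2,500/well) were allowed to attach for 5 h, then exposed to compounds with 48 uM CITCO for 24 h at 37C. Viability was read by CellTiter-Fluor fluorescence after 1 h.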

[2] = Viability counterscreen for agonist of constitutive androstane receptor (CAR) against the NCATS DSHEA and TCM libraries (AID 1794838); note: 0% is about no effect
Summary of the method: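 HepG2-CYP2B6-hCAR cells (2,500/well) attached 5 h, then got compounds plus 0.75 uM PK11195 final. After 24 h at 37C, viability read by CellTiter-Fluor fluorescence (Ex/Em 405/540 nm).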

[3] = HepG2 viability counterscreen (readout 2: ATP content) against the NCATS DSHEA and TCM libraries (AID 1794840);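 note: HepG2 cells exposed to substances for about 24 h; 0% is about no effect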
Summary of the method: (§1)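 HepG2 cells (1,000 cells/well) attached ~4 h, then treated ~24 h at 37C with substances. Protease activity read by GF-AFC (25 uM final, 30 min, Ex/Em 380/510 nm); ATP content then by CellTiter-Glo luminescence.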

[4] = HepG2 viability counterscreen (readout 1: protease activity) against the NCATS DSHEA and TCM libraries (AID 1794841);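 note: cells exposed to compounds for about 24 h before the protease read; 0% is about no effect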
Summary of the method: as §1

[5] = target: Cytochrome P450 3A4 (Homo sapiens) (UniProt P08684); assay: qHTS for inhibitors of CYP3A4 against the NCATS DSHEA and TCM libraries (AID 1919971); note: potency is the fitted concentration of half-maximal effect
Sequence of Cytochrome P450 3A4 (Homo sapiens) (P08684 whole entry, looked up, canonical isoform): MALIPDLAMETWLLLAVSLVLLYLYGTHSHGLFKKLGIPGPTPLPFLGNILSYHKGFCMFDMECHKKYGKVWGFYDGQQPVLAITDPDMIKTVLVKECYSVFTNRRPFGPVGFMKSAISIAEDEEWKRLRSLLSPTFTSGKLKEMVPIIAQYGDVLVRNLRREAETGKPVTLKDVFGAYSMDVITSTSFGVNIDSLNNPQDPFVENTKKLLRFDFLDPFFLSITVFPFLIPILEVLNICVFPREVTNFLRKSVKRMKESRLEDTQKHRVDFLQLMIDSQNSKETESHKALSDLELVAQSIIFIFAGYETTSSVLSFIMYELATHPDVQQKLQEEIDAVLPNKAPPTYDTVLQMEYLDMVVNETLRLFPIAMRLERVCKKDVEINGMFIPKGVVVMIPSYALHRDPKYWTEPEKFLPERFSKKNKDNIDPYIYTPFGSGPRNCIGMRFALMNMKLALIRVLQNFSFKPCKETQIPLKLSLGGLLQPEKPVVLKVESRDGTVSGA
Summary of the method: (§2)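 Isoform-specific enzyme and substrate levels; enzyme-free wells as background. Reaction: 1x NADPH regenerating system, 30-45 min, room temperature, shielded from light; luminescent detection reagent added, 30 min.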

[6] = target: Cytochrome P450 2D6 (Homo sapiens) (UniProt P10635); assay: qHTS for inhibitors of CYP2D6 against the NCATS DSHEA and TCM libraries (AID 1919972); note: potency is the fitted concentration of half-maximal effect
Sequence of Cytochrome P450 2D6 (Homo sapiens) (P10635 whole entry, looked up): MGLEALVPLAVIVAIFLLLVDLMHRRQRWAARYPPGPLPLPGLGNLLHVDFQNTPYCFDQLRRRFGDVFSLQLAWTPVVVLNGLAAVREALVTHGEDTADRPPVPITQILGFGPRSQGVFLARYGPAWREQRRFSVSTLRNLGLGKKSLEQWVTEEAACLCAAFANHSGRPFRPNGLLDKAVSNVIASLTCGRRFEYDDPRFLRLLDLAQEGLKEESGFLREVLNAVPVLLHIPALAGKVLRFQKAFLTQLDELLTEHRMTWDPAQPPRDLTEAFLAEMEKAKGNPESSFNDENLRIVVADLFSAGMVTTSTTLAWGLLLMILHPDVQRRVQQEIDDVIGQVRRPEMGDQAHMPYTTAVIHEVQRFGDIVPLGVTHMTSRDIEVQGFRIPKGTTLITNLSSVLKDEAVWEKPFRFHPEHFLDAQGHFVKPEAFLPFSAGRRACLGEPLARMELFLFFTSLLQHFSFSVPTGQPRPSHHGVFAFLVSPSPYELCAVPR
Summary of the method: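 qHTS, concentration–response format with most substances from 19.5 nM. CYP2D6 + pro-luciferin substrate, 15 min with compound, then 1x NADPH regen, 30–45 min RT dark. Glo detection 30 min, luminescence. Quinidine control.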

[7] = target: Cytochrome P450 2C9 (Homo sapiens) (UniProt P11712); assay: qHTS for inhibitors of CYP2C9 against the NCATS DSHEA and TCM libraries (AID 1919973); note: potency is the fitted concentration of half-maximal effect
Sequence of Cytochrome P450 2C9 (Homo sapiens) (P11712 whole entry, looked up): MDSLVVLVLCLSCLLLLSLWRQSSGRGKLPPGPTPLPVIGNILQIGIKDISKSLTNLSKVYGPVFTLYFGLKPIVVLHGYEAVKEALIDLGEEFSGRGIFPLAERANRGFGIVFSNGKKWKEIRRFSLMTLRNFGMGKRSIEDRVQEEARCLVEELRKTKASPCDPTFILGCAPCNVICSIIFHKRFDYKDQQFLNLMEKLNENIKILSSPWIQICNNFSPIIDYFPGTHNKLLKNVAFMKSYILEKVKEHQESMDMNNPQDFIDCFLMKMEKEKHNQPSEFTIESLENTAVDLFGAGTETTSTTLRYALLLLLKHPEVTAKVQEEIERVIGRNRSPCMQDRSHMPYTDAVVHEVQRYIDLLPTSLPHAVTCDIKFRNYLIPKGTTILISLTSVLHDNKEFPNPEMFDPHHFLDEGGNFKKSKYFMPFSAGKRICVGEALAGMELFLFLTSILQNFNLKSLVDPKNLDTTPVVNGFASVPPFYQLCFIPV
Summary of the method: as §2

[8] = KB-3-1 P-gp reporter qHTS against the NCATS DSHEA and TCM libraries (AID 1919975); note: 0% is about no effect
Summary of the method: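 Parental KB-3-1 human cervical adenocarcinoma cells (500 cells/well, DMEM + 10% FBS) were treated with substances for ~72 h at 37C; viability was read by CellTiter-Glo luminescence.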

[9] = target: Cytochrome P450 1A2 (Homo sapiens) (UniProt P05177); assay: qHTS for inhibitors of CYPIA2 against the NCATS DSHEA and TCM libraries (AID 1919976); note: potency is the fitted concentration of half-maximal effect
Sequence of Cytochrome P450 1A2 (Homo sapiens) (P05177 whole entry, looked up): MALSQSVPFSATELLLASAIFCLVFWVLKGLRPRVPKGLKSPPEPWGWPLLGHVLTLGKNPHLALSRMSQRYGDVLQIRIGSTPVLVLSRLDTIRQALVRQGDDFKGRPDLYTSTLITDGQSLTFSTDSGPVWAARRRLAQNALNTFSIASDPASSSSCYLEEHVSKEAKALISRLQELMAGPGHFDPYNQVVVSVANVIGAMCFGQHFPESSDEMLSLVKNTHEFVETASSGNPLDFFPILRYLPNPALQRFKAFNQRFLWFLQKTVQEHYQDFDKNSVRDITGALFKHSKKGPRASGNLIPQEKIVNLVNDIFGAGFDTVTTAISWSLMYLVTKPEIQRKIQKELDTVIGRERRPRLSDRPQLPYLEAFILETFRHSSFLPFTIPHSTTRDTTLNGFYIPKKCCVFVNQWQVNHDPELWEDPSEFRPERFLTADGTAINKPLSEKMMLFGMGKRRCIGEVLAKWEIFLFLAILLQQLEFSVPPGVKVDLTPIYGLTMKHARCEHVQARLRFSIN
Summary of the method: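 Furafylline served as the plate control. Compounds met CYP1A2 and pro-luciferin substrate 15 min before NADPH regeneration solution (1x) was added; after 30-45 min at RT, P450-Glo reagent was added for 30 min and luminescence was measured.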

[10] = qHTS Counterscreen for compound interference against the NCATS DSHEA and TCM libraries (AID 1919978); settings: firefly luciferase detection reagent interference, luminescence; note: % of control where 0% means no effect
Summary of the method: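 D-luciferin (1 uM final) or 100 mM potassium phosphate buffer alone was preincubated 15 min at RT with compounds (19.5 nM to 39.8 uM final). Luciferin detection reagent was then added and luminescence read after 30 min at RT.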

[11] = Dual reporter qHTS for agonist of Pregnane X Receptor (hPXR) against the NCATS DSHEA and TCM libraries: Fluorescence readout (AID 1920058); note: 0% is about no effect
Summary of the method: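 In this qHTS counter-read, reporter-bearing HepG2 cells in charcoal-stripped serum received substances for approximately 24 h before viability was assessed fluorometrically with CellTiter-Fluor.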

[12] = target: Nuclear receptor subfamily 1 group I member 2 (Homo sapiens) (UniProt O75469); assay: Dual reporter qHTS for agonist of Pregnane X Receptor (hPXR) against the NCATS DSHEA and TCM libraries: Luminescence readout (AID 1920059); note: potency is the fitted concentration of half-maximal effect
Sequence of Nuclear receptor subfamily 1 group I member 2 (Homo sapiens) (O75469 whole entry, looked up): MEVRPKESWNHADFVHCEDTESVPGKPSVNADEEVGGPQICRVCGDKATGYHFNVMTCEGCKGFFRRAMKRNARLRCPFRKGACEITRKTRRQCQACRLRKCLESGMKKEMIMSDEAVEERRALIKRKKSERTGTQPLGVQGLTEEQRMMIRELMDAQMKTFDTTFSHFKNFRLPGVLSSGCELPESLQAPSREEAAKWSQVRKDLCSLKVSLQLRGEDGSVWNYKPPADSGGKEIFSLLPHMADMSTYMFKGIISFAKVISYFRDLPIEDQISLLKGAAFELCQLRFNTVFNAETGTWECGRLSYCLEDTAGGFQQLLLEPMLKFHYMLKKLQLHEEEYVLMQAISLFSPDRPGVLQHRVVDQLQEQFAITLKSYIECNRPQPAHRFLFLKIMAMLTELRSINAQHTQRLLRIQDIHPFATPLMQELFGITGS
Summary of the method: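 Luminescent PXR reporter read (ONE-Glo) after a CellTiter-Fluor viability read, following 24 h, 37C treatment of HepG2 cells stably carrying hPXR-Luc.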

[13] = Dual reporter qHTS for antagonist of Pregnane X Receptor (hPXR) against the NCATS DSHEA and TCM libraries: Fluorescence Readout (AID 1920061); note: 0% is about no effect
Summary of the method: (§3)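 hPXR-Luc HepG2 cells exposed 24 h at 37 C to compounds with 2 uM rifampicin in antagonist mode; luciferase luminescence measured by ONE-Glo, with CellTiter-Fluor viability read beforehand.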

[14] = target: Nuclear receptor subfamily 1 group I member 3 (Homo sapiens) (UniProt Q14994); assay: Primary qHTS for agonist of constitutive androstane receptor (CAR) against the NCATS DSHEA and TCM libraries (AID 1794839); note: potency is the fitted concentration of half-maximal effect
Sequence of Nuclear receptor subfamily 1 group I member 3 (Homo sapiens) (Q14994 whole entry, looked up): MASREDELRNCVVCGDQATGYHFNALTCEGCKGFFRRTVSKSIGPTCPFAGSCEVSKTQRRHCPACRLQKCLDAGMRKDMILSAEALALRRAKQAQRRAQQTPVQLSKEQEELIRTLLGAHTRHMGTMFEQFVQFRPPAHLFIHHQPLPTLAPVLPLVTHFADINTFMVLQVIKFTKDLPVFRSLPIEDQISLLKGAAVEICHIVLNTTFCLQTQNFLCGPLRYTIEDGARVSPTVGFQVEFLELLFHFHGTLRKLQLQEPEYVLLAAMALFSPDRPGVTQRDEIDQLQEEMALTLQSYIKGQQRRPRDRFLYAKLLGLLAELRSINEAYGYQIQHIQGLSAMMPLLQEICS
Summary of the method: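 HepG2-CYP2B6-hCAR cells (2,500/well) were attached for 5 h, then treated for 24 h at 37 °C with compounds plus 0.75 µM PK11195. Luciferase luminescence (ONE-Glo) was read, with CellTiter-Fluor viability (Ex/Em 405/540 nm).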

[15] = target: Cytochrome P450 2C19 (Homo sapiens) (UniProt P33261); assay: qHTS for inhibitors of CYP2C19 against the NCATS DSHEA and TCM libraries (AID 1919974);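 note: luminescence from luciferin released by CYP2C19 oxidation of a pro-luciferin substrate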; note: potency is the fitted concentration of half-maximal effect
Sequence of Cytochrome P450 2C19 (Homo sapiens) (P33261 whole entry, looked up): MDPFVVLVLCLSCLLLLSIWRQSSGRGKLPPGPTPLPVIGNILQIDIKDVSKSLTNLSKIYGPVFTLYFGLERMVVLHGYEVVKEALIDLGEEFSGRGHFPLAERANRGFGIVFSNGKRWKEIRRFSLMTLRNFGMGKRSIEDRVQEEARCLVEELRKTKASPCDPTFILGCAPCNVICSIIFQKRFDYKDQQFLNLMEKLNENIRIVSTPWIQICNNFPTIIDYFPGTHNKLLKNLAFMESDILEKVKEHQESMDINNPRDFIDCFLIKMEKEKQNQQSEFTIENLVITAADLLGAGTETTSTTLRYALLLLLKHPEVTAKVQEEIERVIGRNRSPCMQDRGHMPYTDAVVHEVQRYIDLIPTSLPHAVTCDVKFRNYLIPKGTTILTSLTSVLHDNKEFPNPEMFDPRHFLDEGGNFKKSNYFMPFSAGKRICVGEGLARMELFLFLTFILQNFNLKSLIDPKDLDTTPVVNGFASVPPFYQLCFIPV
Summary of the method: as §2

[16] = target: Mitogen-activated protein kinase 10 (Mus musculus) (UniProt Q61831); assay: JNK3 AlphaScreen Assay (AID 530; active = well fitted curve in either direction with a large enough effect, not every such curve was filed as active;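 note: kinase came from lysate of stimulated human HepG2 cells; signal reports phosphorylation of biotinylated GST-cJun 1-79 at Ser73 with 10 µM ATP; series mostly up to about 57 µM; % is set by controls: 0 for no effect and ±100 for the full control effect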)
Summary of the method: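 Kinase buffer: 20 mM Tris-HCl pH 7.6, 10 mM MgCl2, 1 mM DTT, 0.1 mM Na3VO4, 0.01% Tween-20; ATP 10 uM. Substrate biotin-GST-cJun(1-79), enzyme from activated HepG2 lysates. Detection by Ser73 phospho-antibody AlphaScreen.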

[17] = target: Nuclear receptor subfamily 1 group I member 2 (Homo sapiens) (UniProt O75469); assay: Dual reporter qHTS for antagonist of Pregnane X Receptor (hPXR) against the NCATS DSHEA and TCM libraries: Luminescence Readout (AID 1920060);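 note: HepG2 cells carrying hPXR luciferase reporter stimulated with rifampicin at 2 µM; 0% is about no effect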
Summary of the method: as §3

CC(C)(O)[C@@H]1CC[C@](C)([C@H]2[C@@H](O)C[C@@]3(C)[C@@H]4C[C@H](O)[C@H]5C(C)(C)[C@@H](O[C@@H]6OC[C@@H](O)[C@H](O)[C@H]6O[C@@H]6O[C@H](CO)[C@@H](O)[C@H](O)[C@H]6O)CC[C@@]56C[C@@]46CC[C@]23C)O1
inactive: outcome [1] | outcome [2] | outcome [3] | outcome [4] | Potency [5] | Potency [6] | Potency [7] | outcome [8] | Potency [9] | max response [10] 4.11% | outcome [11] | Potency [12] | outcome [13]

C=CC(C)(CCC=C(C)C)OC(C)=O (stereo unspecified)
inactive: outcome [1] | outcome [2] | Potency [14] | outcome [3] | outcome [4] | Potency [5] | Potency [6] | Potency [7] | Potency [15] | outcome [8] | Potency [9] | max response [10] -0.984% | outcome [11] | Potency [12] | outcome [13]

C=C(C)C(CC=C(C)C)CC12CC(CC=C(C)C)C(C)(C)C(CC=C(C)C)(C(=O)/C(=C(\O)c3ccc(O)c(O)c3)C1=O)C2=O (stereo unspecified)
inactive: outcome [1] | outcome [2] | Potency [14] | outcome [3] | outcome [4] | max response [10] 3.47% | outcome [11] | outcome [13]
active: Potency [5] 14.1 µM | Potency [6] 28.2 µM | Potency [7] 15.8 µM | Potency [15] 25.1 µM

C=C(C)C1CC=C(C)C(O)C1 (stereo unspecified)
inactive: Potency [16] | outcome [1] | outcome [2] | Potency [14] | outcome [4] | Potency [5] | Potency [6] | Potency [7] | outcome [8] | max response [10] 4.01% | outcome [11] | Potency [12] | outcome [13]

O=C(/C=C/c1ccc(O)c(O)c1)OC1[C@H](O)CC(O)(C(=O)O)C[C@@H]1O (stereo partly specified)
inactive: outcome [1] | outcome [2] | Potency [14] | outcome [4] | Potency [5] | Potency [7] | Potency [15] | outcome [8] | Potency [9] | max response [10] -1.19% | outcome [11] | Potency [12] | outcome [13]

O=C(/C=C/c1ccc(O)c2c1[C@H](C(=O)O)[C@@H](c1ccc(O)c(O)c1)O2)O[C@H](Cc1ccc(O)c(O)c1)C(=O)O
active: Potency [7] 14.1 µM
inactive: outcome [1] | outcome [2] | Potency [14] | outcome [3] | Potency [6] | Potency [15] | outcome [8] | Potency [9] | max response [10] -1.18% | outcome [11] | Potency [12] | outcome [13]

O=C(O)[C@H]1O[C@@H](Oc2c(-c3ccc(O)c(O)c3)oc3cc(O)cc(O)c3c2=O)[C@H](O)[C@@H](O)[C@@H]1O
inactive: outcome [1] | outcome [2] | Potency [14] | outcome [3] | outcome [4] | Potency [6] | outcome [8] | max response [10] 3.23% | outcome [11] | Potency [12] | outcome [17] | outcome [13]
active: Potency [7] 14.1 µM | Potency [15] 3.98 µM

O=C(OC[C@H]1O[C@@H](OC(=O)c2cc(O)c(O)c(O)c2)[C@H](OC(=O)c2cc(O)c(O)c(O)c2)[C@@H](OC(=O)c2cc(O)c(O)c(O)c2)[C@@H]1O)c1cc(O)c(O)c(O)c1
active: Potency [5] 12.6 µM | Potency [7] 3.16 µM | Potency [15] 3.98 µM
inactive: outcome [1] | outcome [2] | Potency [14] | outcome [3] | outcome [4] | outcome [8] | max response [10] -2.07% | outcome [11] | Potency [12] | outcome [13]

CCCCCCC/C=C/C(=O)CCc1ccc(O)c(OC)c1
active: Potency [5] 14.1 µM | Potency [6] 10 µM | Potency [7] 25.1 µM | Potency [15] 6.31 µM | Potency [9] 25.1 µM
inactive: outcome [1] | outcome [2] | Potency [14] | outcome [3] | outcome [4] | outcome [8] | max response [10] 6.04% | outcome [11] | outcome [17] | outcome [13]

CC1(C)CC[C@]2(C(=O)O)CC[C@]3(C)C(=CCC4[C@@]5(C)CC[C@@H](O)C(C)(C)C5CC[C@]43C)C2C1 (stereo partly specified)
inactive: outcome [1] | outcome [2] | Potency [14] | outcome [3] | outcome [4] | Potency [6] | Potency [7] | Potency [15] | outcome [8] | Potency [9] | max response [10] -3.58% | outcome [11] | Potency [12] | outcome [13]

Oc1cc(O)c2c(c1)O[C@@H](c1cc(O)c(O)c(O)c1)[C@H](O)C2
active: Potency [15] 3.55 µM | Potency [9] 3.55 µM
inactive: outcome [1] | outcome [2] | outcome [3] | outcome [4] | Potency [5] | Potency [6] | outcome [8] | max response [10] -5.21% | outcome [11] | outcome [13]

O=C(O[C@@H]1Cc2c(O)cc(O)cc2O[C@@H]1c1ccc(O)c(O)c1)c1cc(O)c(O)c(O)c1
inactive: outcome [1] | outcome [2] | Potency [14] | outcome [3] | outcome [4] | outcome [8] | Potency [9] | max response [10] 2.25% | outcome [11] | Potency [12] | outcome [13]
active: Potency [7] 12.6 µM

C=C1CC/C=C(/C)CC[C@@H]2[C@@H]1CC2(C)C
active: Potency [14] 7.08 µM | Potency [15] 3.55 µM | Potency [9] 3.55 µM
inactive: outcome [1] | outcome [2] | outcome [3] | outcome [4] | Potency [6] | outcome [8] | max response [10] 1.11% | outcome [11] | Potency [12] | outcome [13]

CCCCC/C=C/C(=O)CCc1ccc(O)c(OC)c1
inactive: outcome [1] | outcome [2] | Potency [14] | outcome [3] | outcome [4] | Potency [7] | outcome [8] | max response [10] 4.24% | outcome [11] | outcome [13]
active: Potency [5] 17.8 µM | Potency [15] 7.08 µM | Potency [9] 15.8 µM | Potency [12] 31.6 µM
